The text below walks through data of paper PMC6602471.

The full ranking holds about 1,300 sequences; the median of “log fluorescence intensity” is about 8.9, and the highest 2% start at about 13. The list comes from a sample in which the highest values are over-represented; it also holds similar and randomly drawn sequences.

The experiment deals with T1, ELK1 (Homo sapiens, UniProt P19419 1-428).
T1 sequence: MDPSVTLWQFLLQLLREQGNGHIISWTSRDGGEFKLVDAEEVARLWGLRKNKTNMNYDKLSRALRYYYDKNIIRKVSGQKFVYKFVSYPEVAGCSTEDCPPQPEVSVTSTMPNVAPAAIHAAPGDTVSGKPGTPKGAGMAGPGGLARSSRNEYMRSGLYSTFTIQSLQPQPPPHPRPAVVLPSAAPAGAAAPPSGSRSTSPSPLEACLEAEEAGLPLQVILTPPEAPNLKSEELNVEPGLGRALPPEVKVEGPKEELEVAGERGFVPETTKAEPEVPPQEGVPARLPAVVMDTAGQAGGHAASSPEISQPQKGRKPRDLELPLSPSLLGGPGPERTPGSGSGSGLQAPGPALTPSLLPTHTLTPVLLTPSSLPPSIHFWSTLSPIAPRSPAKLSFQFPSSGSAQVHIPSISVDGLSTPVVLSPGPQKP
The experiment in a line: custom PBM; custom protein-binding microarray; buffer, salt, pH and temperature not stated; high values mean tight binding. As to conditions: dsDNA, one strand shown.
Regarding “CAGCATAGGACTTCTTCCCTGAAACAATTGATAACCGTCTTGATTCGCTTGACGCTGCTG”, the binding signal is 8.97 log fluorescence intensity.

Take “TGGCGGGTAAGGGAATGTAGATCACGTGAATGAAAAGTCTTGATTCGCTTGACGCTGCTG”: the binding signal was 8.95 log fluorescence intensity. The figure for “CTGGGATTTGACCCAACTCTGCCACGTGGGTCGTTTGTCTTGATTCGCTTGACGCTGCTG” is 9.02 log fluorescence intensity; for “CGGAAGTGTCGTAAACCTCGGATATCCGGTTCTTCTGTCTTGATTCGCTTGACGCTGCTG” it is 12.2 log fluorescence intensity.

In the case of “CACAGTTTTTACAGTAATGTAGCACGCGTAACTCCTGTCTTGATTCGCTTGACGCTGCTG”, the binding signal was 8.91 log fluorescence intensity.

For the sequence “GCTGCTGCGGTGCATACCCCACCGGATGTGACTCCGGTCTTGATTCGCTTGACGCTGCTG”, the binding signal was 10.3 log fluorescence intensity. On to “GACTAATTTCTGCCCTTATTCGCACGTGCCATAACAGTCTTGATTCGCTTGACGCTGCTG”, for which the binding signal is 8.95 log fluorescence intensity. With “CAGCATAGGACTTCTTCCCTGAAGCAAGTGATAACCGTCTTGATTCGCTTGACGCTGCTG” the figure was 8.97 log fluorescence intensity; with “TAAAGGGAAGACGGTCGTGGTAGTTCCGGGTATTAAGTCTTGATTCGCTTGACGCTGCTG”, 11.3 log fluorescence intensity. On to “CTGGGACTTGACCCAACTCTGCTACGTGGGTCGTTTGTCTTGATTCGCTTGACGCTGCTG”, for which the binding signal was 8.94 log fluorescence intensity. Take “CGGAAGTGTCCTAAACGTCGGATATCCGGTTCTTCTGTCTTGATTCGCTTGACGCTGCTG”: the binding signal was 12.4 log fluorescence intensity.

As for “CGGAAATGTCGTAAACGTCGGATATCCGGTTCTTCTGTCTTGATTCGCTTGACGCTGCTG”, the binding signal was 12.6 log fluorescence intensity. As for “GCTGCTGCGGTGCATACCCCACCGGATGTGACCTCGGTCTTGATTCGCTTGACGCTGCTG”, the binding signal was 10.1 log fluorescence intensity. As to “CGGAAGTGTCGTAAACGTCGGATATCCGGTGCTTCTGTCTTGATTCGCTTGACGCTGCTG”, the binding signal was 12.5 log fluorescence intensity. For the sequence “CGGAAGTGCCGTAAACGTCGGATATCCGGTTCTTCTGTCTTGATTCGCTTGACGCTGCTG”, the binding signal is 12.5 log fluorescence intensity. With “TAAAGGGAAGACGGTTGTGGTAGTTCCGGGTACTAAGTCTTGATTCGCTTGACGCTGCTG”, the binding signal is 11.3 log fluorescence intensity. Turning to “GGAAAAAGGCCCAGGGTACCACCGGAAGTGGGCTTAGTCTTGATTCGCTTGACGCTGCTG”, the binding signal was 11.1 log fluorescence intensity. With “GTGTATAGGATCCCATCCAACACACGTATTAAAATGGTCTTGATTCGCTTGACGCTGCTG”, the binding signal is 9.05 log fluorescence intensity. Consider “TCCGGTTACCAGCTCCACCCACTTCAGGCCTTGTAGGTCTTGATTCGCTTGACGCTGCTG”, for which the binding signal is 8.91 log fluorescence intensity. “TAAAGGGACGACGGTTGTGGTAGTTCCGGGTATTAAGTCTTGATTCGCTTGACGCTGCTG”: the binding signal was 11.3 log fluorescence intensity.

As to “GTGTATAGGATCCCATCCAACACACGTGTTAATATGGTCTTGATTCGCTTGACGCTGCTG”, the binding signal is 8.92 log fluorescence intensity. Regarding “TACTGACTTATATATGCGAATGCACATGAATAGCCCGTCTTGATTCGCTTGACGCTGCTG”, the binding signal was 8.94 log fluorescence intensity. On to “TGTCGGGTAAGGAAATGTAGATCACGTGAATGAAAAGTCTTGATTCGCTTGACGCTGCTG”, for which the binding signal is 8.91 log fluorescence intensity.

Consider “TAAAGGGAAGACGGTTGTGGTAGTTCCGGGGATTAAGTCTTGATTCGCTTGACGCTGCTG”, for which the binding signal is 10.9 log fluorescence intensity. With “CGGAAGTGTCGTAAACGTGGGATATCCGGTTCTTCTGTCTTGATTCGCTTGACGCTGCTG” the figure was 11.4 log fluorescence intensity. In the case of “CGCAAGTGTCGTAAACGTCGGATATCCGGTTCTTCTGTCTTGATTCGCTTGACGCTGCTG”, the binding signal was 12.6 log fluorescence intensity. The figure for “CGGAAGTGTCTTAAACGTCGGATATCCGGTTCTTCTGTCTTGATTCGCTTGACGCTGCTG” is 12.1 log fluorescence intensity; for “TACTGAGTTATATATGCGAATGCACATGAATAGACCGTCTTGATTCGCTTGACGCTGCTG” it is 8.97 log fluorescence intensity; for “GTGTATAGGATCCCATCCAACACACGTGATAAAATGGTCTTGATTCGCTTGACGCTGCTG” it is 8.94 log fluorescence intensity. With “CGGAAGTGTCGTAAACGCCGGATATCCGGTTCTTCTGTCTTGATTCGCTTGACGCTGCTG” the figure was 13.3 log fluorescence intensity; with “GGAAAAAGCCCCAGGGTAACACCGGAAGTGGGCTTAGTCTTGATTCGCTTGACGCTGCTG”, 10.8 log fluorescence intensity; with “GCTGCTGGGGTGCATACCCCACCGGATGTGACCCCGGTCTTGATTCGCTTGACGCTGCTG”, 9.94 log fluorescence intensity. As to “GGAAAAAGGCCCAGGGTAACACCGCAAGTGGGCTTAGTCTTGATTCGCTTGACGCTGCTG”, the binding signal was 8.91 log fluorescence intensity.

Regarding “CGGAAGTGTCGTAAACGTCGGATATACGGTTCTTCTGTCTTGATTCGCTTGACGCTGCTG”, the binding signal was 9.29 log fluorescence intensity. For “CTGGGACTTGACCCAACTCTGCCACGTGGGTCGTATGTCTTGATTCGCTTGACGCTGCTG”, the binding signal was 8.98 log fluorescence intensity. On to “GCTGCTGCGGTGCTTACCCCACCGGATGTGACCCCGGTCTTGATTCGCTTGACGCTGCTG”, for which the binding signal was 10.2 log fluorescence intensity. On to “CGGAAGTGTCGTAAACGTCGGATATCCGGTTCTACTGTCTTGATTCGCTTGACGCTGCTG”, for which the binding signal was 12.4 log fluorescence intensity. Turning to “TGTCGGGCAAGGGAATGTAGATCACGTGAATGAAAAGTCTTGATTCGCTTGACGCTGCTG”, the binding signal is 9.09 log fluorescence intensity.
